Source: PubChem BioAssay AID1159580 (chemical genetic matrix, 2015)
Where “and” joins values, the source holds several entries; their conditions need not be identical. Equal entries are not always repeated. About 2,000 (36%) of roughly 5,500 compounds were called active. About 18% were inconclusive and are not listed. The list shows a part of the results. Values without a mark were called inactive. No stated cut-off is given here; in the data, active means normalized growth mostly below about 0.91 (no sharp cut-off); inconclusive means no clear call, values can overlap the other calls; inactive means mostly above about 0.92.

Assay: chemical genetic growth profiling, strain panel (AID 1159580);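 further: tested at 20 µM; growth read once vehicle control cultures reached saturation at 30 °C; 1 = growth at the plate median or of vehicle wells; lower values mean less growth of the strain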
Settings: growth OD
[1] = S. cerevisiae deletion strains, locus YAL013W, strain DEP1, hits give low values
[2] = S. cerevisiae deletion strains, locus YBR229C, strain ROT2, hits give low values
[3] = S. cerevisiae deletion strains, locus YDL101C, strain DUN1, hits give low values
[4] = S. cerevisiae deletion strains, locus YDL134C, strain PPH21, hits give low values
[5] = S. cerevisiae deletion strains, locus YDR150W, strain NUM1, hits give low values
[6] = S. cerevisiae deletion strains, locus YEL061C, strain CIN8, hits give low values
[7] = S. cerevisiae deletion strains, locus YGR078C, strain PAC10, hits give low values
[8] = S. cerevisiae deletion strains, locus YHR030C, strain SLT2, hits give low values
[9] = S. cerevisiae deletion strains, locus YHR087W, strain rtc3, hits give low values
[10] = S. cerevisiae deletion strains, locus YJR043C, strain POL32, hits give low values
[11] = S. cerevisiae deletion strains, locus YJR075W, strain HOC1, hits give low values
[12] = S. cerevisiae deletion strains, locus YLR039C, strain RIC1, hits give low values
[13] = S. cerevisiae deletion strains, locus YLR058C, strain SHM2 (second series), hits give low values
[14] = S. cerevisiae deletion strains, locus YLR085C, strain ARP6, hits give low values
[15] = S. cerevisiae deletion strains, locus YLR262C, strain YPT6, hits give low values
[16] = S. cerevisiae deletion strains, locus YML094W, strain GIM5, hits give low values
[17] = S. cerevisiae deletion strains, locus YMR219W, strain ESC1, hits give low values
[18] = S. cerevisiae deletion strains, locus YMR263W, strain SAP30, hits give low values
[19] = S. cerevisiae deletion strains, locus YNL153C, strain GIM3, hits give low values
[20] = S. cerevisiae deletion strains, locus YNL298W, strain CLA4 (second series), hits give low values
[21] = S. cerevisiae deletion strains, locus YNL322C, strain KRE1, hits give low values
[22] = S. cerevisiae deletion strains, locus YNR030W, strain Alg12, hits give low values
[23] = S. cerevisiae deletion strains, locus YPL055C, strain LGE1, hits give low values
[24] = S. cerevisiae deletion strains, locus YPL241C, strain CIN2, hits give low values
[25] = S. cerevisiae deletion strains, locus YPR135W, strain CTF4, hits give low values

Work on `O=c1c2cc(NS(=O)(=O)c3ccc(Cl)cc3)ccc2oc2ncccc12` yielded a normalized growth [1] of 0.979, a normalized growth [2] of 1.02 and a normalized growth [3] of 0.988. For the same molecule, the normalized growth [4] was 1, the normalized growth [5] was 0.961 and the normalized growth [6] was 1.04. It also gave a normalized growth [7] of 0.979, a normalized growth [8] of 0.998 and a normalized growth [9] of 1.06. It also gave a normalized growth [10] of 0.976, a normalized growth [11] of 1.03 and a normalized growth [12] of 1.03. It also gave a normalized growth [13] of 1.02, a normalized growth [14] of 1.04 and a normalized growth [15] of 1.07. For the same molecule, the normalized growth [16] was 1.08, the normalized growth [17] was 1.02 and the normalized growth [18] was 0.991. The normalized growth [19] was 0.993, the normalized growth [20] was 0.997 and the normalized growth [21] was 0.994. For the same molecule, the normalized growth [22] was 1.02, the normalized growth [23] was 1.04 and the normalized growth [24] was 1.01. The normalized growth [25] was 0.984.
For `O=S(=O)(Nc1ccc(Oc2ccc(Cl)cc2)cc1)c1ccccc1`, the normalized growth [1] was 0.219 (active), the normalized growth [2] was 0.923 (active) and the normalized growth (S. cerevisiae deletion strains, locus YCL061C, strain MRC1, hits give low values) was 0.851 (active). The normalized growth [3] was 0.911, the normalized growth [5] was 0.518 (active) and the normalized growth [6] was 0.51 (active). For the same molecule, the normalized growth (S. cerevisiae deletion strains, locus YGR052W, strain FMP48, hits give low values) was 0.122 (active), the normalized growth [7] was 0.901 (active) and the normalized growth [8] was 0.114 (active) and 0.113 (active). For the same molecule, the normalized growth (S. cerevisiae deletion strains, locus YHR079C, strain IRE1, hits give low values) was 0.199 (active), the normalized growth (S. cerevisiae deletion strains, locus YHR082C, strain KSP1, hits give low values) was 0.137 (active) and the normalized growth [9] was 0.866 (active). For the same molecule, the normalized growth (S. cerevisiae deletion strains, locus YJL095W, strain BCK1, hits give low values) was 0.108 (active), the normalized growth [10] was 0.843 (active) and the normalized growth (S. cerevisiae deletion strains, locus YJR066W, strain TOR1, hits give low values) was 0.206 (active). For the same molecule, the normalized growth [11] was 0.899, the normalized growth (S. cerevisiae deletion strains, locus YKL203C, strain TOR2, hits give low values) was 0.274 (active) and the normalized growth [12] was 0.293 (active). The normalized growth [13] was 0.998, the normalized growth [14] was 0.247 (active) and the normalized growth (S. cerevisiae deletion strains, locus YLR113W, strain HOG1, hits give low values) was 0.166 (active). For the same molecule, the normalized growth [15] was 0.117 (active), the normalized growth [16] was 0.483 (active) and the normalized growth [17] was 0.925 (active). The normalized growth [19] was 0.879 (active), the normalized growth (S. cerevisiae deletion strains, locus YNL183C, strain NPR1, hits give low values) was 0.154 (active) and the normalized growth (S. cerevisiae deletion strains, locus YNL207W, strain RIO2, hits give low values) was 0.248 (active). For the same molecule, the normalized growth [20] was 0.321 (active), the normalized growth [21] was 1.04 and the normalized growth [22] was 0.191 (active). The normalized growth (S. cerevisiae deletion strains, locus YOR119C, strain RIO1, hits give low values) was 0.226 (active), the normalized growth (S. cerevisiae deletion strains, locus YOR231W, strain MKK1, hits give low values) was 0.159 (active) and the normalized growth [23] was 0.106 (active). For the same molecule, the normalized growth [24] was 0.341 (active), the normalized growth (S. cerevisiae deletion strains, locus YPL256C, strain CLN2, hits give low values) was 0.239 (active) and the normalized growth [25] was 0.309 (active).
`Cc1ccc(S(=O)(=O)Nc2ccc(C)c([N+](=O)[O-])c2)cc1` gave a normalized growth [1] of 0.995, a normalized growth [2] of 0.988 and a normalized growth [3] of 0.95. The normalized growth [4] was 0.994, the normalized growth [5] was 0.958 and the normalized growth [6] was 1.03. It also gave a normalized growth [7] of 0.986, a normalized growth (S. cerevisiae deletion strains, locus YGR229C, strain SMI1, hits give low values) of 1 and a normalized growth [8] of 0.989. It also gave a normalized growth [9] of 1.02, a normalized growth (S. cerevisiae deletion strains, locus YJL187C, strain SWE1, hits give low values) of 1.01 and a normalized growth [10] of 0.976. The normalized growth [11] was 0.971, the normalized growth (S. cerevisiae deletion strains, locus YKL190W, strain CNB1, hits give low values) was 0.988 and the normalized growth [12] was 1.02. For the same molecule, the normalized growth [13] was 1, the normalized growth [14] was 0.991 and the normalized growth [15] was 1.01. For the same molecule, the normalized growth [16] was 1.01, the normalized growth [17] was 0.993 and the normalized growth [18] was 0.999. It also gave a normalized growth [19] of 0.979, a normalized growth [20] of 0.963 and a normalized growth [21] of 0.983. It also gave a normalized growth [22] of 0.961, a normalized growth (S. cerevisiae deletion strains, locus YOL006C, strain TOP1, hits give low values) of 1.02 and a normalized growth [23] of 1.01. It also gave a normalized growth [24] of 0.952, a normalized growth [25] of 0.898 and a normalized growth (S. cerevisiae strains, strain wild type, hits give low values) of 0.981.
